Holding throughout (test): NCI-60 one-dose screen, 48 h (100 = growth as untreated, 0 = no growth, -100 = all killed)
Settings in all cases: 10 µM unless noted

Test [1] relates to NCI-H23 lung.
In test [2] the test system is NCI-H226 lung.
For test [3], the system named is NCI-H322M lung.
Test [4] has as its system HOP-62 NSCLC.
Test [5] deals with NCI-H460 lung.
For test [6], the system named is HOP-92 NSCLC.
Test [7] concerns NCI-H522 lung.
In test [8] the test system is A549/ATCC NSCLC.
For test [9], the system named is 786-0 renal.
In test [10] the test system is DU-145 prostate.
The test system of test [11] is K-562 leukemia.
The subject of test [12] is MALME-3M melanoma.
For test [13], the system named is MDA-MB-231 breast.
Test [14] deals with RXF 393 renal.
The subject of test [15] is SF-268 CNS.
The subject of test [16] is SF-295 CNS.
Test [17] has as its system SF-539 CNS.
Test [18] concerns UACC-257 melanoma.
Test [19] relates to M14 melanoma.
In test [20] the test system is COLO 205 colon.

Each structure is given as a SMILES string. About 83,000 compounds went through this panel and 20% of them were active in at least one assay; those are over-represented in the sample as a whole.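 Cell lines were cultured in 96-well plates, exposed to a single compound concentration, and assessed for percent growth 48 hours later.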 Values without a mark were called inactive. The source made the active and inactive calls. Rule for the calls: active = growth percent below 10; inactive = the rest.

`COc1cc2cc(Oc3ccc(NC(=O)Nc4ccc(F)c(C(F)(F)F)c4)cc3)c(C)nc2cc1OCCN(C)C`: the growth is 102% in [1]; 104% in test [2]; 102% in test [3]; 104% in [4]; 101% in test [5]; 69.8% in test [6]. In addition, the growth in [7] is 96.1%; in test [8], 93.2%; in test [9], 88.8%; in test [10] it was 106%; in test [11], 3.63% (active); in test [12], 92.7%. The growth in test [13] was 103%; in test [14] it was 76.5%; in [15], 98.5%; in [16] it was 104%; in test [17], 102%; in test [18] it was 105%. Further, the growth in test [19] is 95.7%.

Consider `Cc1nc(N)sc1-c1csc(Nc2ccc(C(F)(F)F)cc2)n1`, for which the growth was 34.4% in test [1]; 37.4% in test [2]; 61.4% in [3]; 47.3% in test [4]; 25.1% in test [5]; 37.3% in test [6]. Also, the growth in test [7] is -56.3% (active); in [8], 45.1%; in test [9], 38.6%; in [10], 35.8%; in test [11], 22.5%; in test [12] it was 10.1%. Also, the growth is 20.1% in [13]; 18.3% in [14]; 49.5% in [15]; 7.89% (active) in test [16]; 27.1% in [17]; 37.2% in test [18]. Moreover, the growth in [19] is 28.4%.

As for `Cc1ccc(/C=N/Nc2nc(Nc3ccccc3)nc(Nc3ccc(S(N)(=O)=O)cc3)n2)cc1`, the growth in test [1] is 76.7%; in [2], 79.3%; in test [3] it was 90.8%; in test [4], 86.8%; in [5], 54.7%; in test [6], 112%. Further, the growth is 89.5% in test [7]; 83.2% in test [8]; 46.9% in test [9]; 65.1% in [10]; 56.8% in [11]; 91.8% in [12]. For the same molecule, the growth is 73.4% in test [13]; -2.59% (active) in test [14]; 87.1% in test [15]; 57.7% in test [16]; 44.7% in test [17]; 101% in test [18]. For the same molecule, the growth in [19] is 72.8%.

Regarding `Cc1cc(=O)oc2cc(OCCCOc3ccc(/C=C/C(=O)Nc4ccc(Br)cc4)cc3)ccc12`, the growth in test [1] is 67.8%; in test [2], 77.4%; in test [3], 94.9%; in test [4], 85.2%; in [5], 9.24% (active); in [6], 53.5%. Further, the growth in test [7] was 80%; in test [8], 92.2%; in test [9], 61.7%; in test [20], 97.7%; in [10], 67.1%; in test [11], 78.4%. Besides, the growth in test [12] is 40.4%; in test [13], 70.5%; in [14], 57.8%; in [15], 67.8%; in [16] it was 95.1%; in test [17], 87.9%. Besides, the values for the growth in test [18] and in test [19] were 91.4% and 84%, respectively.

In the case of `CCOC(=O)c1cccc(NC2=C(Cl)C(=O)C(C)=C(C)C2=O)c1`, the growth was 91.9% in [1]; 100% in [2]; 105% in test [3]; 103% in test [4]; 101% in test [5]; 54.2% in [6]. Besides, the growth was 95% in test [7]; 102% in test [8]; 105% in test [9]; 104% in test [10]; 0.169% (active) in test [11]; 104% in [12]. The growth was 28% in test [13]; 102% in test [14]; 92.8% in test [15]; 102% in test [16]; 95.8% in test [17]; 93.3% in [18]. Besides, in [19], the growth was 100%.

Regarding `CC[C@]12C=CCN3CC[C@@]4(c5ccc(OC)cc5N(C)[C@H]4[C@@](O)(C(=O)OC)[C@@H]1OC(=O)CCN1CCc4ccccc4C1)[C@@H]32`, the growth in [1] was 81.9%; in test [2] it was 98.9%; in test [3], 96.1%; in test [4], 87.5%; in [5], 96.8%; in test [6] it was 40.1%. The growth in test [7] was 101%; in [8] it was 87.8%; in test [9] it was 92.7%; in [10] it was 106%; in test [11], 75.4%; in test [12], 89.2%. In addition, the growth is 84.9% in test [13]; -95.9% (active) in test [14]; 85.2% in test [15]; 104% in [16]; 95.9% in test [17]; 100% in [18]. For the same molecule, the growth in [19] was 98.2%.

In the case of `O=C(CSc1nc2ccccc2c(=O)n1-c1ccccc1)Nc1ccc(S(=O)(=O)Nc2nccs2)cc1`, the growth in test [1] is 86.1%; in test [2], 73.6%; in [3], 77%; in test [4] it was 80.4%; in test [5] it was 85.2%; in test [6], 89.4%. The growth was 26.7% in test [7]; 84.4% in [8]; 66.1% in [9]; 84.1% in [10]; 58.2% in [11]; 88.5% in test [12]. The growth was 74.1% in test [13]; 76.5% in [14]; 44.5% in [15]; 98.2% in test [16]; 69% in test [17]; 62.8% in [18]. The growth in test [19] was 78.6%.

In the case of `O=C(/C=C/c1ccccc1)c1cccc(O)c1`, the growth was 104% in test [1]; 93.4% in [2]; 93.4% in test [3]; 105% in [4]; 101% in test [5]; 96.1% in test [6]. In addition, the growth is 95.1% in test [7]; 92.7% in test [8]; 94.6% in test [9]; 110% in test [20]; 105% in test [10]; 71.6% in test [11]. The growth in test [12] is 104%; in test [13], 105%; in [14], 92.4%; in test [15], 104%; in [16], 98.3%; in test [17], 103%. Further, the growth was 101% in test [18] and 95.1% in [19].

The record behind these values is PubChem BioAssay (NCI).
